# Bioassay records deposited in PubChem by National Center for Advancing Translational Sciences (NCATS).
# An excerpt weighted towards active compounds, which were near 19% of everything screened.
# IL1B secr inh – inhibitors of inflammasome signaling (IL-1 beta secretion); THP-1 LPS/ATP IL-1B secretion, AlphaLISA, 16 h; stronger effect = lower value; activity change, % at 57.5 µM; hit rate 4.7% among 360,000; in the data active means activity change below about -50%; inconclusive means mostly about -30% to -49%
#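 THP-1 cells pretreated 1 hr with compounds (up to 57.5 uM final), then stimulated with LPS (250 ng/mL final) plus ATP (1.25 mM final); secreted IL-1B measured by AlphaLISA after 16 hr, decreased signal indicating inhibition.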
# BCR signal inh – blocks chronic active B-cell receptor signaling | AID 493014 | hit rate 0.05% among 340,000 | ABC-DLBCL IkBa-CBG/CBR reporter, luminescence ratio, 4 h | Potency, µM (top dose mostly 46.1 µM), actives largely listed as inhibitors; active means well fitted inhibition curve with a large enough effect in the signal ratio, with a control signal flat, not every such curve was filed as active; inconclusive means small, poorly fitted or top-dose-only effect, or effect the other way, or a change in a side signal; the % refers to the signal ratio
#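 TMD8 ABC-DLBCL cells carrying doxycycline-inducible green luciferase fused to IkappaBalpha plus unfused red luciferase were exposed to compounds (up to 46 uM) for 4 hrs at 37C. Activity came from the overlap-corrected green/red luminescence ratio.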
# MCF10A rereplic – DNA re-replication induction in MCF 10a cells; MCF 10A DNA re-replication, Hoechst nuclear intensity, 48 h; AID 624296; hit rate 2.9% among 350,000; Potency, µM (highest dose often 46.1 µM), hits mostly activators; further: nearly all actives have a fitted effect of over 50% in size
# TDP1 cell noCPT – qHTS for Inhibitors of human tyrosyl-DNA phosphodiesterase 1 (TDP1): qHTS in cells in absence of CPT; hit rate 15% among 420,000; Potency, µM (top dose mostly 46.2 µM), hits mostly inhibitors; AID 686978, 2013; DT40 Tdp1-/- hTDP1 cells, no CPT, ATP luminescence, 48 h; further: nearly all actives have a fitted effect of over 55% in size
#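 Chicken DT40 Tdp1-/- cells stably complemented with human TDP1 were seeded at 400 cells/well with DMSO in place of 20 nM camptothecin. After compound pinning, cells grew at least 48 hr at 37 °C; viability read by CellTiter-Glo luminescence.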
# SW480 rereplic – inducers of DNA re-replication in SW480 colon cancer cells. SW480 DNA re-replication, Hoechst DNA content imaging, 48 h. Potency, µM (series often up to 46.1 µM), usual class: activators. hit rate 1.8% among 340,000. AID 624297; further: nearly all actives have a fitted effect of over 55% in size
#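 Per well, 250 cells were exposed to pinned compound for 48 hr. Nuclear DNA was visualised with Hoechst (40 min, 37 C) and total object intensity recorded by fluorescence scanning.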
# TDP1 cell CPT – DT40-hTDP1 cell growth loss with CPT; chicken DT40 Tdp1-/-;hTDP1 cells + 20 nM CPT, ATP luminescence, 48 h; Potency, µM (top dose mostly 46.2 µM), most hits filed as inhibitors; hit rate 12% among 420,000; AID 686979; further: nearly all actives have a fitted effect of over 55% in size
#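 Chicken DT40 Tdp1-/- cells complemented with human TDP1, 400 cells/well, exposed to compounds plus 20 nM camptothecin for at least 48 h at 37 C; viability read as ATP content by CellTiter-Glo luminescence.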
# A number is an active result; - = inactive; ? = inconclusive; . = not tested or not shown; [ ] = dose if it differs, or a comment. Unless noted, the call rests on the fitted dose curve; in most records, active means well fitted curve in the direction sought with a large enough effect; inconclusive means small, poorly fitted or top-dose-only effect, or another doubt; inactive means no such curve, though single readings can be large; an effect the other way counts as inactive or inconclusive.
SMILES,IL1B secr inh,BCR signal inh,MCF10A rereplic,TDP1 cell noCPT,SW480 rereplic,TDP1 cell CPT
COc1ccc(CN(C(=O)Nc2cccc(OC)c2)C2CCN(C(C)=O)CC2)cc1,.,-,.,-,.,-
O=C1c2ccccc2NC(c2cccs2)N1O (stereo not given),-,?,-,-,-,-
Cc1ccc(C(=O)NNC(=O)CSc2nnc(C(C)C)n2C)cc1,-,-,-,-,-,-
COc1cc(/C=N\NC(=O)c2ccccc2F)ccc1Oc1ccc([N+](=O)[O-])cn1,-,?,23µM,4.6µM,?,4.6µM
CCCN(CC(=O)Nc1ccccc1C)C(=O)COC(=O)c1cnc(C)cn1,-,.,-,-,-,-
O=C(N/N=C1\SCC(=O)N1CCc1ccccc1)c1cccs1,-,-,-,-,-,-
C=CCN(Cc1cccs1)C(=O)COc1ccc2c(c1)OCO2,?,-,-,?,-,-
CC(C)Cn1c(/C=N/Nc2nc3ccccc3[nH]2)nc2ccccc21,-,-,-,3.3µM,?,3.7µM
CC(C)N(C(=O)N1CCN(c2ccnc3cc(Cl)ccc23)CC1)C(C)C,-84.3,-,16.4µM,9.2µM,-,11.6µM
O=C(CCN1C(=O)/C(=C/c2ccc(F)cc2)SC1=S)NNC(=O)c1cccnc1,-,-,-,9.2µM,-,?
O=C(c1ccc2c(c1)OCO2)N(Cc1cc2cc3c(cc2nc1N1CCOCC1)CCC3)CC1CCCO1 (stereo not given),.,.,.,-,.,-
O=C(CN1CCN(Cc2ccc3c(c2)OCO3)CC1)NCC(F)(F)F,-,-,-,-,-,-
CC(=O)c1ccc(F)c(-c2cc(C)cc3c2OC(CNC(=O)C(C)n2nc(C)cc2C)C3)c1 (stereo not given),.,.,.,-,.,-[9.04 µM]
O=C(NCCc1ccccc1Cl)c1ccc(Cn2c(=O)c3cccn3c3cccnc32)cc1,.,.,.,10µM,.,10µM
Cc1cccc(CCNC(=O)CCc2c(C)nc3c(c(C)nn3-c3ccccc3)c2C)c1,.,.,.,14.6µM,.,11.6µM
O=S(Cc1ccccc1)CC(O)(c1ccc(Cl)cc1)c1ccc(Cl)cc1 (stereo not given),-59,?,?,?,?,?
CCCC(NC(=O)C(C)NC(=O)CO/N=C1\C=C2CCC3C4CCC(C(C)=O)[C@@]4(C)CCC3[C@@]2(C)CC1)C(=O)O (stereo not given in full),-,-,-,-,-,-
COc1ccccc1-c1cc(C(=O)N/N=C/c2sccc2C)c2ccccc2n1,-,-,?,1.03µM,-,6.51µM
O=S(=O)(c1ccc(NC(=S)Nc2ccccc2)cc1)N1CCOCC1,-,-,-,-,-,-
NC(c1csc(Nc2cc(Oc3ccccc3)ncn2)n1)C1CCCCC1 (stereo not given),-,.,.,?,.,?
O=C1NC(=Nc2cccc(O)c2)S/C1=C\c1cccc([N+](=O)[O-])c1,-,?,-,?,-,-
O=C(COc1ccc(S(=O)(=O)N2CCOCC2)cc1)NCCc1ccc(Cl)cc1,-,.,.,18µM,.,?
COc1ccc(C2CC(C(C)(C)C)=NN2c2ccc(S(N)(=O)=O)cc2)cc1 (stereo not given),-,?,-,?,-,?
CN(c1ccccc1)S(=O)(=O)c1ccc(NC(=O)c2ccc(-c3ccccc3)cc2)cc1,-,-,-,?,-,20.6µM
COc1ccc(CNC(=O)CCS(=O)(=O)c2cc(Br)cc3c2N(C(C)=O)C(C)C3)cc1 (stereo not given),.,.,.,?,.,-
SMILES,IL1B secr inh,BCR signal inh,MCF10A rereplic,TDP1 cell noCPT,SW480 rereplic,TDP1 cell CPT
COc1ccc(-c2cn(Cc3ccc(C)cc3)nn2)cc1,-,-,-,-,-,-
O=c1c2ccccc2ncn1-c1ccccc1[N+](=O)[O-],-,-,-,-,-,-
c1ccc(CN2CCN(c3nc4ccccc4n4cnnc34)CC2)cc1,-,?,?,?,?,13µM
CCN(CCCNC(=O)c1nn(-c2ccc(OC)c(Cl)c2)c(=O)c2c1c1ccccc1n2C)c1cccc(C)c1,.,.,.,-,.,?
C=CCN=C1S/C(=C\c2ccc(N(C)C)cc2)C(=O)N1CC=C,-,?,18.4µM,?,?,?
Nc1c(Cl)cc(N=Nc2ccccc2)cc1Cl,-,.,23.1µM,13µM,-,?
O=c1c2sccc2n(Cc2cc(=O)n3ccccc3n2)c(=O)n1-c1cccc(C(F)(F)F)c1,.,.,.,-,.,-
CN(C)CCN(Cc1ccc(Cl)cc1)c1ccccn1,-,-,-,?,-,?
CC(C)CCN(C(=S)Nc1cccc(F)c1)C1CCN(C(C)C)CC1,-92,-,-,-,-,-
CCN(CC)CCCN(C(=O)c1cccc(C)c1)c1nc(-c2ccc(OC)cc2)cs1,-50.4,-,-,7.31µM,-,-
CCOc1ccc(N(CC(=O)NCCSCc2ccco2)S(=O)(=O)c2ccc(C)cc2)cc1,-,-,-,?,-,18µM
CC(=O)Oc1cccc(/C=c2\sc3nc(-c4ccco4)nn3c2=O)c1,?,-,?,16µM,?,?
Cc1ccc(-c2noc(-c3ccc(NCc4ccco4)c([N+](=O)[O-])c3)n2)cc1,.,.,.,-,.,-
CNCC(=O)NC(CCCN=C(N)N)C(=O)NC(C(=O)NC(Cc1ccc(O)cc1)C(=O)NC(C(=O)NC(Cc1cnc[nH]1)C(=O)N1CCCC1C(=O)NC(C)C(=O)O)C(C)C)C(C)C (stereo not given),.,.,-,.,-,.
Oc1ccc(C[C@@H]2CNCCN2CC2CCCCC2)cc1,-,-,-,23µM,-,16µM
COCCNC(=O)C1(C)CCCN(C(=O)Cc2ccc3ccccc3c2)C1 (stereo not given),-,.,.,?,.,?
CN(Cc1ccco1)c1ncnc2ccc(-c3cccc(C#N)c3)cc12,.,.,.,23.1µM,.,23.1µM
CCCCn1c(N)c(N(CC(C)C)C(=O)c2ccc(N3C(=O)CCC3=O)cc2)c(=O)[nH]c1=O,-,-,-,-,-,-
O=S(=O)(c1cnc[nH]1)N1CCN(C(c2ccc(F)cc2)c2ccc(F)cc2)CC1,-,-,-,?,?,-
Cc1ccc(-n2c(SCC(=O)NCc3ccco3)nc3c(sc4ccccc43)c2=O)cc1,-,?,?,?,-,?
Cc1ccc(N2CC(C(=O)N3CCN(c4ccccn4)CC3)CC2=O)cc1 (stereo not given),-,.,-,-,-,-
